Test results published in PubChem BioAssay (EPA / NIEHS).
Records with an inconclusive call do not appear. Calls of active or inactive are those of the source. The calls were made as follows, unless noted: active = hit-call score of the fitted dose curve at least 0.9, where 1 is the maximum; inactive = score below 0.9.

What was measured:
[1] = CCTE_Shafer_MEA_acute_per_network_burst_spike_number_mean: CCTE's Neural Acute Assay for Average Number of Spikes in a Network Burst, Shafer Lab (AID 2284019)
Outline: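 Percent change from baseline in mean spikes per network burst, spikes detected at 8x rms noise. Each compound at 0.03-40 uM in at least three wells of rat cortical cultures, recorded 40 min before and 40 min during exposure.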

[2] = CCTE_Shafer_MEA_acute_per_network_burst_spike_number_std: CCTE's Neural Acute Assay for Standard Deviation of Number of Spikes in a Network Burst, Shafer Lab (AID 2284020);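 also: fitted for decrease in spike-number SD versus DMSO so actives lower it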
Outline: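 Endpoint: percent change from 40 min baseline in standard deviation of spikes per network burst, after 40 min compound exposure (0.03-40 uM, 37 C). Cortical rat neurons on MEA at DIV 13 or 15; spikes detected at 8x rms noise, 300-5000 Hz band-pass.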

[3] = CCTE_Shafer_MEA_acute_per_network_burst_electrodes_number_mean: CCTE's Neural Acute Assay for Mean Number of Electrodes in a Network Burst, Shafer Lab (AID 2284021);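 also: curves fitted for decreases only so hits reduce electrodes per burst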
Outline: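 Rat primary cortical neurons on 48-well MEAs, DIV 13 or 15, were treated at 0.03-40 uM. Spikes were detected at 8x rms noise and recorded at 37 C. The mean electrodes per network burst in a 40 min exposure recording was expressed as percent change from a 40 min baseline.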

[4] = CCTE_Shafer_MEA_acute_network_burst_percentage: CCTE's Neural Acute Assay for Percentage of Network Bursts, Shafer Lab (AID 2284022);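 also: curves fitted for loss so actives lower network burst percentage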
Outline: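 Rat primary cortical neuron networks on 48-well MEA plates, DIV 13 or 15, treated acutely with compound (0.03-40 uM, at least three wells). Percent of spikes within network bursts compared between 40-min recordings before and during exposure at 37 C, expressed as percent change.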

[5] = CCTE_Shafer_MEA_acute_cross_correlation_area: CCTE's Neural Acute Assay for Area of Cross Correlation, Shafer Lab (AID 2284024);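 also: curves fitted for loss of cross-correlation area so actives lower synchrony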
Outline: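 Rat primary cortical neurons on 48-well MEA, DIV 13 or 15; compounds 0.03-40 uM. Baseline and post-exposure 40 min recordings at 37 C; percent change in area under pooled inter-electrode cross-correlation near zero lag, relative to DMSO.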

[6] = CCTE_Shafer_MEA_acute_cross_correlation_HWHM: CCTE's Neural Acute Assay for Cross Correlation at Half Width at Half Maximum, Shafer Lab (AID 2284026);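 also: spontaneous network firing of rat primary cortical neurons on multiwell microelectrode arrays; percent change per well from pre-dose baseline in spike cross-correlogram half width; hits are a decrease in cross-correlogram half width relative to DMSO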
Outline: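 Rat primary cortical neurons on 48-well MEA plates; 40-min baseline and 40-min post-exposure recordings at 37 C on DIV 13 or 15, compounds 0.03-40 uM. Spikes detected at 8x rms noise; percent change in cross-correlogram HWHM per well vs baseline.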

[7] = CCTE_Shafer_MEA_acute_synchrony_index: CCTE's Neural Acute Assay for Synchrony, Shafer Lab (AID 2284027);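 also: network synchrony index of spontaneous spiking in primary rat cortical neurons on MEAs; fitted for loss of signal so actives lower synchrony relative to DMSO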
Outline: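 Rat cortical cultures, DIV 13/15; spikes detected at 8x rms noise, 300-5000 Hz band-pass. Compound 0.03-40 uM, ≥3 wells; 40-min pre- and post-exposure recordings, 37 C. Readout: % change in synchrony index; loss-of-signal fit vs DMSO.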

[8] = biological target: Estrogen receptor (Homo sapiens) (UniProt P03372); assay: CCTE_Deisenroth_AIME_384WELL_LUC_Active: CCTE's 384-well Estrogen Receptor Transactivation Assay with AIME metabolic competence (ERTA luciferase; metabolism positive), Deisenroth Lab (AID 2284030; active = hit-call score of the fitted dose curve at least 0.9, where 1 is the maximum)
Outline: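 Chemicals (10-point, 0.002-200 uM) were first incubated 2 hours with alginate-immobilized induced male Sprague Dawley rat liver S9. The conditioned medium was then applied to VM7Luc4E2 cells for 24 hours, with ER luciferase induction read by luminescence relative to 17beta-estradiol.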

[9] = CCTE_Deisenroth_AIME_384WELL_CTox_Active: Cytotoxicity Assessment (CTOX) in CCTE's 384-well Estrogen Receptor Transactivation Assay with AIME metabolic competence (metabolism positive), Deisenroth Lab (AID 2284037; active = hit-call score of the fitted dose curve at least 0.9, where 1 is the maximum;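 also: chemicals first conditioned 2 h by alginate-bound induced rat liver S9 before cells; activity means signal loss indicating cell death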)
Outline: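 Cytotoxicity in VM7Luc4E2 breast cells, 24 hour, measured as protease-substrate fluorescence loss, after 2-hour metabolic conditioning with induced rat hepatic S9 in alginate microspheres. Concentrations 0.002 - 200 uM, 10 points, bidirectional fitting.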

[10] = biological target: Estrogen receptor (Homo sapiens) (UniProt P03372); assay: CCTE_Deisenroth_AIME_384WELL_LUC_Inactive: CCTE's 384-well Estrogen Receptor Transactivation Assay without AIME metabolic competence (ERTA luciferase; metabolism negative), Deisenroth Lab (AID 2284038; active = hit-call score of the fitted dose curve at least 0.9, where 1 is the maximum;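 also: VM7Luc4E2 breast cells given medium preincubated 2 h with S9-free microspheres; hits raise estrogen receptor luciferase signal so potencies reflect agonists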)
Outline: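 Metabolism-negative mode: AIME lids stamped in alginate-water, no hepatic S9. 2 h chemical incubation → medium onto VM7Luc4E2 ERTA, 24 h. Readout luciferase luminescence; gain-of-signal fit vs 17beta-estradiol. Conc. 0.002 - 200 uM.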

[11] = CCTE_Deisenroth_AIME_384WELL_CTox_Inactive: Cytotoxicity Assessment (CTOX) in CCTE's 384-well Estrogen Receptor Transactivation Assay without AIME metabolic competence (metabolism negative), Deisenroth Lab (AID 2284039; active = hit-call score of the fitted dose curve at least 0.9, where 1 is the maximum;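 also: cell viability via live-cell protease substrate cleaved to fluorescent probe; cells exposed 24 h to medium preincubated 2 h with alginate-water beads without S9; loss of fluorescence signal means loss of viability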)
Outline: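 Metabolism-negative arm: chemicals (10-point, 0.002 - 200 uM) preincubated 2 h with alginate-water lids, medium moved onto VM7Luc4E2 cells for 24 h. Fluorescent live-cell protease readout; bidirectional curve fit.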

[12] = biological target: Estrogen receptor (Homo sapiens) (UniProt P03372); assay: CCTE_Deisenroth_AIME_384WELL_LUC_Shift: CCTE's 384-well Estrogen Receptor Transactivation Assay with AIME metabolic competence data shift (ERTA luciferase; difference in metabolism positive and negative), Deisenroth Lab (AID 2284041);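 also: shift is response with S9 minus without S9 so positive means metabolism raised ER signal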
Outline: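 Test chemicals (0.002–200 uM, 10-point) were pre-incubated 2 h with alginate microspheres containing phenobarbital/beta-naphthoflavone-induced male Sprague Dawley rat liver S9 or water, then medium was transferred to VM7Luc4E2 cells for 24 h luciferase readout; shift = S9-positive minus S9-negative normalized response.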

[13] = CCTE_Shafer_MEA_dev_firing_rate_mean: CCTE's Neural Network Formation Assay for Mean Firing Rate, Shafer Lab (AID 2284031);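 as to AC50: curve fitted for loss of firing so AC50 reflects decreased mean firing rate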
Outline: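 Read-out: spike count/recording length, averaged over active electrodes, then AUC across days 5, 7, 9, 12. Rat cortical cultures on MEA; continuous 12-day exposure, media and treatment renewed DIV 5, 9; DMSO baseline.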

[14] = CCTE_Shafer_MEA_dev_per_burst_spike_percent: CCTE's Neural Network Formation Assay for Percent of Spikes in a Burst, Shafer Lab (AID 2284032);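 as to AC50: fitted as a decrease in burst spike percentage below DMSO baseline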
Outline: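 Value is trapezoidal AUC over recordings on days 5, 7, 9 and 12 of the well-mean fraction of spikes falling in single-electrode bursts; rat cortical cultures exposed continuously from plating, treatment renewed DIV 5 and 9, fitted downward against DMSO.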

[15] = CCTE_Shafer_MEA_dev_active_electrodes_number: CCTE's Neural Network Formation Assay for Number of Active Electrodes, Shafer Lab (AID 2284040; active = hit-call score of the fitted dose curve at least 0.9, where 1 is the maximum;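 as to AC50: potency for loss of active electrodes versus DMSO so lower counts are hits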)
Outline: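 Developing rat cortical networks on MEAs, exposed DIV 0–12. Value is the AUC of active-electrode counts (≥5 spikes/min) from days 5, 7, 9, 12, relative to DMSO.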

[16] = CCTE_Shafer_MEA_dev_burst_rate: CCTE's Neural Network Formation Assay for Burst Rate, Shafer Lab (AID 2284042);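 as to AC50: potency for loss of burst rate below DMSO control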
Outline: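 Cells plated, treated day 0; recorded DIV 5, 7, 9, 12; fed and re-treated DIV 5, 9. Endpoint: bursts per recording time, active-electrode well mean, trapezoidal AUC, fitted in decreasing direction against DMSO baseline.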

Measured: AC50

Chain of Estrogen receptor (Homo sapiens) (P03372 whole entry, looked up): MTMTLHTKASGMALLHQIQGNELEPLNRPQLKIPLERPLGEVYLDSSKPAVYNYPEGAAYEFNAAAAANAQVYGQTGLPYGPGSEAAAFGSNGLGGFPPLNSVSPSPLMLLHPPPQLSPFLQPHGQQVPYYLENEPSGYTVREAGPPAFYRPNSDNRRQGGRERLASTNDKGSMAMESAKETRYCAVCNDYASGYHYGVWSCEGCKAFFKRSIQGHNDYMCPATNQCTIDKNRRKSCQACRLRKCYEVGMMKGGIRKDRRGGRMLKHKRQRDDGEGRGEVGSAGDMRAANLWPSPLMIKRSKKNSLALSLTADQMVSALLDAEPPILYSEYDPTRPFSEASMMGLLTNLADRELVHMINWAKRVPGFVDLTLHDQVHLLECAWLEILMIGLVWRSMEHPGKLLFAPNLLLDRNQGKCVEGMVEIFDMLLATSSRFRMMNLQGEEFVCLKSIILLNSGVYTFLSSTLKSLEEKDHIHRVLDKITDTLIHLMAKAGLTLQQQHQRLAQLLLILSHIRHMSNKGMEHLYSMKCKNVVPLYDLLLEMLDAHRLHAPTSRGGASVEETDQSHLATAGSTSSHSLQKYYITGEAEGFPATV

CN1C(=O)N(C)C(O)C1O (stereo not given)
inactive: [1] | [2] | [3] | [4] | [5] | [6] | [7]

Nc1ccc(N)c(Cl)c1
inactive: [1] | [2] | [3] | [4] | [5] | [6] | [7]

O=C1CCCN1CCO
inactive: [1] | [2] | [3] | [4] | [5] | [6] | [7]

C=CC(=O)NC(C)(C)CS(=O)(=O)O
inactive: [8] | [9] | [10] | [11] | [12]

CN(C)c1ccc(C(=N)c2ccc(N(C)C)cc2)cc1
inactive: [12]
active: [13] 2.67 µM | [14] 1.92 µM | [9] 100 µM | [11] 31.1 µM | [15] 2.89 µM | [16] 1.71 µM

c1ccc2c(c1)ccc1cc3c(ccc4ccccc43)cc12
inactive: [13] | [14] | [10] | [11] | [15] | [12] | [16]

Cc1ccc(C(C)c2ccc(C)c(C)c2)cc1C
active: [8] 16 µM | [12] 0.413 nM
inactive: [10]

CC=CC(F)(F)C(F)(F)C(F)(F)F
inactive: [13] | [14] | [15] | [16]

FC(F)=C(F)OC(F)(F)C(F)(F)C(F)(F)F
inactive: [13] | [14] | [16]

CCOC(F)(F)C(F)(F)C(F)(F)C(F)(F)F
inactive: [13] | [14] | [15] | [16]

N[C@H]1C(O)O[C@H](CO)[C@H](O)[C@@H]1O (stereo not given in full)
inactive: [13] | [14] | [16]

CCOC(=O)CC
inactive: [8] | [9] | [10] | [11] | [12]

COC(F)(F)C(F)(C(F)(F)F)C(F)(F)F
inactive: [13] | [14] | [15] | [16]

Oc1ccc(Cl)cc1Cc1cc(Cl)ccc1O
inactive: [12]
active: [9] 102 µM | [11] 100 µM

O=S(=O)(O)c1ccccc1C=Cc1ccc(-c2ccc(C=Cc3ccccc3S(=O)(=O)O)cc2)cc1
inactive: [8] | [10] | [12]

O=C1CCCC1
inactive: [8] | [9] | [10] | [12]

NC(CO)(CO)CO
inactive: [8] | [10] | [11] | [12]

O=C(c1ccccc1)C1CCC1
inactive: [8] | [10] | [12]

CC1=NN(c2cc(S(=O)(=O)O)ccc2Cl)C(=O)C1N=Nc1ccccc1 (stereo not given)
inactive: [8] | [10] | [11] | [12]

CC1(C)S[C@@H]2[C@H](NC(=O)COc3ccccc3)C(=O)N2[C@H]1C(=O)O
inactive: [13] | [14] | [15] | [16]

CCCCC(CC)CCC(CC(C)C)OS(=O)(=O)O (stereo not given)
inactive: [8] | [10] | [11] | [12]

CCN(CCC#N)c1ccc(N=Nc2c(Cl)cc([N+](=O)[O-])cc2Cl)cc1
active: [11] 100 µM
inactive: [8] | [9] | [10] | [12]

O=C(C(Cl)Cl)N1CCOC12CCCCC2
inactive: [8] | [10] | [12]
active: [11] 19.8 µM

CCCCCc1ccc(Cl)cc1
inactive: [8] | [9] | [10] | [12]

C=C1C2CCC(C2)C1(C)C (stereo not given)
inactive: [8] | [9] | [10] | [11] | [12]

CC(=O)OC(C)C
inactive: [8] | [9] | [10] | [12]

CCCCCCCC[N+](C)(CCCCCCCC)CCCCCCCC
active: [9] 39.3 µM | [11] 19.2 µM
inactive: [12]
